Assay results taken from ChEMBL document CHEMBL5724796, “Tm Shift (DSF) assay results for EUbOPEN Chemogenomics Library” (2024).
Non-standard residues stand in square brackets, D forms with d. Residues, ends and D or L forms follow the SMILES beside them. *: point of attachment. Tyr(3-Cl) = N[C@@H](Cc1ccc(O)c(Cl)c1)C(=O)O; Benzoyl(3,5-Cl2) = O=C(c1cc(Cl)cc(Cl)c1)*; Lys(Et2) = CCN(CC)CCCC[C@H](N)C(=O)O; Gly(cPent) = N[C@H](C(=O)O)C1CCCC1; Cbz = O=C(OCc1ccccc1)*; NH(propargyl) = C#CCN*; CH2F = FC*

Legend:
Details in all cases: Compound concentration 20.0 uM
[1] = biological target: Tyrosine-protein kinase ABL1 (Homo sapiens) (UniProt P00519)
[2] = biological target: Bromodomain-containing protein 4 (Homo sapiens) (UniProt O60885)
[3] = biological target: Cyclin-dependent kinase 2 (Homo sapiens) (UniProt P24941)
[4] = biological target: Casein kinase I isoform delta (Homo sapiens) (UniProt P48730)
[5] = biological target: Glycogen synthase kinase-3 beta (Homo sapiens) (UniProt P49841)
[6] = biological target: Mitogen-activated protein kinase 1 (Homo sapiens) (UniProt P28482)
[7] = biological target: T1, Aurora kinase A (Homo sapiens) (UniProt O14965)
T1 sequence (whole entry): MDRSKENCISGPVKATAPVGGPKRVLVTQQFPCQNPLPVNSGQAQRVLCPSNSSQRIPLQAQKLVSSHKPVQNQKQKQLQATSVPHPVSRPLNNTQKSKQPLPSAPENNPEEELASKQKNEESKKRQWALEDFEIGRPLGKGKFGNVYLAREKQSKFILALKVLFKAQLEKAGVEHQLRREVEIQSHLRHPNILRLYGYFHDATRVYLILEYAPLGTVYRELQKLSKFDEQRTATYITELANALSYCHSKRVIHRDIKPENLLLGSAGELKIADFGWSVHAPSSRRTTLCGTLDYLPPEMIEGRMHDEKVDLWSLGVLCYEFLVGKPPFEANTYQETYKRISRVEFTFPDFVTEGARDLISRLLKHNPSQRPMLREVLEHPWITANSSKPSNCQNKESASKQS

[8] = biological target: T2, Transcription intermediary factor 1-alpha (Homo sapiens) (UniProt O15164)
T2 sequence (whole entry): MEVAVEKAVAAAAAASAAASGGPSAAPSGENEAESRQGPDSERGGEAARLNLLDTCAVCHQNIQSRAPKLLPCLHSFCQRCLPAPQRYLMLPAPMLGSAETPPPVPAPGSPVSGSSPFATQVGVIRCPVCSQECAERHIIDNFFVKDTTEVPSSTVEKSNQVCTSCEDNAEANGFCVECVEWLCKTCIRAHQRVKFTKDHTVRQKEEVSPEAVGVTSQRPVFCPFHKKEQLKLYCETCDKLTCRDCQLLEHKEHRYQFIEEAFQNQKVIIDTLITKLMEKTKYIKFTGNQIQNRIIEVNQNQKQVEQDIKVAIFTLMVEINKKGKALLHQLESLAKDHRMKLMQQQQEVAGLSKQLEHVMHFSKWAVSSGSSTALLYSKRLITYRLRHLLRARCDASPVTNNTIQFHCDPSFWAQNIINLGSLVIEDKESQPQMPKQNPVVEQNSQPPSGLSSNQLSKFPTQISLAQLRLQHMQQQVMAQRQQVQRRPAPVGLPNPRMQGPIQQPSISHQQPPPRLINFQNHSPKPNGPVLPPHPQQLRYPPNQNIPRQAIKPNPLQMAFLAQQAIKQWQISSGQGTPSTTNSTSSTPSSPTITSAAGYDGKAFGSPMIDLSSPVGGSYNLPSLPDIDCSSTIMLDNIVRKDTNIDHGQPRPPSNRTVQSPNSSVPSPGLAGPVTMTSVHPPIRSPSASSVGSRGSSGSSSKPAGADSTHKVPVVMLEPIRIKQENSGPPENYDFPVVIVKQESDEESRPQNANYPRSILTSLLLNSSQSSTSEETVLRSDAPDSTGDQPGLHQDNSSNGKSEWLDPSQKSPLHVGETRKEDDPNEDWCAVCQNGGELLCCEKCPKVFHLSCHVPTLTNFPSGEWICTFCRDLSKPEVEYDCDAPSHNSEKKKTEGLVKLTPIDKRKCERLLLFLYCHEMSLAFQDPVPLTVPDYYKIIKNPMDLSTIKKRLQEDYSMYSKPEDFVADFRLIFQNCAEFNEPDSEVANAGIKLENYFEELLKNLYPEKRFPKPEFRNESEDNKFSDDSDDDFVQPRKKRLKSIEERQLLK

Sequence of Glycogen synthase kinase-3 beta (Homo sapiens) (P49841 whole entry, looked up): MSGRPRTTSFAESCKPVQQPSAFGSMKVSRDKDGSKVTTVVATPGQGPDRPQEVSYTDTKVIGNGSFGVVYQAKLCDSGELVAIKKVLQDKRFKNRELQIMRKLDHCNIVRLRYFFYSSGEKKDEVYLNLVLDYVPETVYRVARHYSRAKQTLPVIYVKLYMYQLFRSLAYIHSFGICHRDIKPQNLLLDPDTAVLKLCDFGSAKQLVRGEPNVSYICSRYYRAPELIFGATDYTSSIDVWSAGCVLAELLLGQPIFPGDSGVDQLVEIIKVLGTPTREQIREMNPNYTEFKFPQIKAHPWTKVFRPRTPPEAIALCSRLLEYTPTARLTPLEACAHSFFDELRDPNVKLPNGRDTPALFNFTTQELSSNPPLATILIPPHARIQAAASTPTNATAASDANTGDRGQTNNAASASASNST
Sequence of Casein kinase I isoform delta (Homo sapiens) (P48730 whole entry, looked up, canonical isoform): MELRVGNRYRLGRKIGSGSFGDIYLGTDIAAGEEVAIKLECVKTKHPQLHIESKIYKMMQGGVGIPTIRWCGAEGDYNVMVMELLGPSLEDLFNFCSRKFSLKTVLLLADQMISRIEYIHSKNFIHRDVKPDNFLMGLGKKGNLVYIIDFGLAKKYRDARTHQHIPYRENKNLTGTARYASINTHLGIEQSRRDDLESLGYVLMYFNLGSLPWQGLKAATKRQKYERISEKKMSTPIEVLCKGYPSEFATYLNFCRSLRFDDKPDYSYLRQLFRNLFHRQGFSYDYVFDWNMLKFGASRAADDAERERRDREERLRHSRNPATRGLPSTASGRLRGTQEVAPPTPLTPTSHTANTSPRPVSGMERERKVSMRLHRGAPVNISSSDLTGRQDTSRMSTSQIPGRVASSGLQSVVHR
Sequence of Tyrosine-protein kinase ABL1 (Homo sapiens) (P00519 whole entry): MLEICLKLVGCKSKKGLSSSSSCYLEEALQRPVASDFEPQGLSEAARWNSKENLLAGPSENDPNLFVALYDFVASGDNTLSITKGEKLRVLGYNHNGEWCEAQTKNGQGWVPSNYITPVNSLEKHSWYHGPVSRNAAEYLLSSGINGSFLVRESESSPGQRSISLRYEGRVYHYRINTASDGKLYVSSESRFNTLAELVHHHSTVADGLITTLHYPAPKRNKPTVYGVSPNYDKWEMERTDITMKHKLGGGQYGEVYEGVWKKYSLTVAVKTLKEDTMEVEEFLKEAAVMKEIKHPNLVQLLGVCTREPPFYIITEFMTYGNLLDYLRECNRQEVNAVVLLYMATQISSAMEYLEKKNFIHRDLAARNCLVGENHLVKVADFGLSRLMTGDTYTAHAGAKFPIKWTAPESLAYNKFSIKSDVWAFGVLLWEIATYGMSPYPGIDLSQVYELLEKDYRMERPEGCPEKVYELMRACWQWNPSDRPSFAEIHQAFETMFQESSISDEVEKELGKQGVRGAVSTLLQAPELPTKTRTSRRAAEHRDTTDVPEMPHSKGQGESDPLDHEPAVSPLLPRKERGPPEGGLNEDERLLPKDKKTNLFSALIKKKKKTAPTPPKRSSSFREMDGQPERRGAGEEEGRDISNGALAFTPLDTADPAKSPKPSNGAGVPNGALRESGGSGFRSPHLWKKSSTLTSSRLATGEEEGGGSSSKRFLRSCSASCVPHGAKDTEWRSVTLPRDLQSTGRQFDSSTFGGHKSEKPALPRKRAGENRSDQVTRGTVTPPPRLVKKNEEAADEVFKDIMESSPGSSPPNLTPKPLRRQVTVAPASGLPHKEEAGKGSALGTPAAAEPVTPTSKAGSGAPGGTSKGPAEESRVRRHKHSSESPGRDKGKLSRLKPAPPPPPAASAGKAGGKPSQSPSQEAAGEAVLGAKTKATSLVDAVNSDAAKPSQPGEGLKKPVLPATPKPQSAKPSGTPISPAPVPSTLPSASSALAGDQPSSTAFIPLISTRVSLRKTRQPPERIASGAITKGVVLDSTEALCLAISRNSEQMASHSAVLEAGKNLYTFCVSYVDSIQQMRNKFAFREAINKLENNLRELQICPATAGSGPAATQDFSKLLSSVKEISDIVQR
Sequence of Mitogen-activated protein kinase 1 (Homo sapiens) (P28482 whole entry): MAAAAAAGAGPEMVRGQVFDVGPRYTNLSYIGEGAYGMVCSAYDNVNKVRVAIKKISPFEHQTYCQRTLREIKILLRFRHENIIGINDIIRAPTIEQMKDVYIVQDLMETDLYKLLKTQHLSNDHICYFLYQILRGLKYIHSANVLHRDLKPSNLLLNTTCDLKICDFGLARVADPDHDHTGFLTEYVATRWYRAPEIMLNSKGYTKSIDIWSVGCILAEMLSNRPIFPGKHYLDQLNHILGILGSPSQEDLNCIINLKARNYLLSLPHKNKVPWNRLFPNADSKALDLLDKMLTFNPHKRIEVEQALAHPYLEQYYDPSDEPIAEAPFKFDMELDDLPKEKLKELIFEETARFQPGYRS

Structure (SMILES)	ΔTm [1] [°C]	ΔTm [2] [°C]	ΔTm [3] [°C]	ΔTm [4] [°C]	ΔTm [5] [°C]	ΔTm [6] [°C]	ΔTm [7] [°C]	ΔTm [8] [°C]
COc1ccccc1[C@H]1[C@H](C(=O)O)[C@H](c2ccccc2OC)[C@H]1C(=O)Oc1cccc2ccccc12	0.47	-2.56	-0.65	-3.09	0	-0.07	-2.4	-2.09
O=C(O)CCNc1cc(N2CCc3ccccc3CC2)nc(-c2ccccn2)n1	0.06	0.28	-0.09	-0.34	0	-0.2	-1.3	0.15
CN1CC(=O)N2[C@H](c3ccc4c(c3)OCO4)c3[nH]c4ccccc4c3C[C@@H]2C1=O	0.48	-3.03	-0.06	0.06	-0.13	0.16	-2.46	-0.6
CN1CCN(c2nc(-c3ccc(C(=O)NC4(C(=O)NCC#N)CCCCC4)cc3)cs2)CC1	0.26	-0.96	0.12	-0.06	-0.33	-1.88	-0.41	-0.66
CN(C(=O)CCCOc1ccc2[nH]c(=O)ccc2c1)C1CCCCC1	0.63	-1.68	0.09	-0.15	0.07	0.58	-2.27	-2.36
COC(=O)CC[C@H](NC(=O)[C@H](C)NC(=O)OCc1ccccc1)C(=O)N[C@H](C(=O)N[C@@H](CC(=O)OC)C(=O)CF)C(C)C (Cbz-AE(OMe)VD(OMe)-CH2F)	0.32	-1.14	-0.09	-0.04	-0.78	-0.86	-1.1	-1.06
CN(CCC(Oc1ccc(-c2ccccc2)cc1)c1ccc(F)cc1)CC(=O)O (centres undefined)	0.52	2.4	1.59	-0.12	-0.74	0.42	-1.88	-0.18
CC(=O)N1CCC(c2ccc(C(=O)NC(=N)N)cc2C(F)(F)F)CC1	0.12	0.39	0.7	-0.02	-0.96	0.47	-0.69	1.39
CCCSc1nc2c(c(=O)n1-c1ccccc1)SCC2	-0.05	1.58	-0.05	-0.11	-0.82	1.06	0.01	0.72
CCCOc1cc(OCCCCN(C)C)cc(Oc2cc3c(cc2NS(=O)(=O)c2ccc(OC)c(OC)c2)n(C)c(=O)n3C)c1	0.57	0.5	0.09	0.22	0.59	0	-0.88	–
O=C(c1ccc2c(ccn2-c2ccc(F)cc2)c1)N1CC(N2CCN(C(=O)c3nccs3)CC2)C1	0.62	-3.81	-1.22	-0.29	-1.59	0	-3.69	-0.34
CCC(NC(=O)C(CC(C)C)NC(=O)OCc1ccccc1)C(=O)C(=O)NCCCN1CCOCC1 (centres undefined)	0.13	-2.44	-0.24	0.08	-1.31	-0.33	-0.93	-1.35
CNc1cc(-c2cccc(Cl)c2Cl)nc(N)n1	0.38	-2.61	0.11	-0.27	-0.04	0.22	-2.02	0.28
CNCCC(Oc1ccccc1OC)c1ccccc1 (centres undefined)	0.01	-1.45	-0.03	-0.42	-0.93	0.05	-1.7	0.03
N#C[C@@H]1C[C@@H]2C[C@@H]2N1C(=O)[C@@H](N)C12CC3CC(CC(O)(C3)C1)C2	0.22	0.38	0.24	-0.14	-0.19	0.33	-2.27	1.46
CCC(CC)N(CCN(C)C(=O)CCC(=O)O)Cc1cccc(C(=O)Nc2sc3c(c2C(=O)c2cnn(-c4ccc(Cl)c(C(F)(F)F)c4)c2)CCC(C)(C)C3)c1	-0.27	1.72	-0.99	-8.05	-4.31	-1.59	-8.72	1.42
CN(CCCCCCNc1ccnc2cc(Cl)ccc12)CCCCCCNc1ccnc2cc(Cl)ccc12	-1.1	2.96	0.27	-0.85	-0.7	-0.51	-1.69	0.54
CC(C)(C)OC(=O)N1CCN(C(=O)n2cc(-c3ccc(OC(F)(F)F)cc3)nn2)C(Cc2ccccc2)C1 (centres undefined)	0.06	-0.12	0.53	-0.73	-0.69	-0.4	-1.5	-0.53
CCC(CC)(NC(=O)C(C)C)C(=O)N[C@@H](CCCNC(=N)N)C(=O)NC1(C(=O)NC(c2ccc(F)cc2)c2ccc(F)cc2)CCCC1	0.63	-1.92	-0.27	0.35	-0.5	-0.02	-0.05	-1.17
C[C@@H](Oc1ccc(S(C)(=O)=O)cc1C(=O)N1C[C@@H]2C[C@]2(c2cc(C(F)(F)F)on2)C1)C(F)(F)F	0.62	-3.24	0.09	-0.17	-0.39	0.07	-2.51	0.43
N#Cc1ccc(-c2c3n(c4cccnc24)CCN(C2CC2)C3=O)cc1F	0.62	-3.17	0.14	-0.26	1.8	0.04	-2.3	0.73
Cc1ccc(F)c2cc(C(=O)N[C@@H]3CCC[C@H](N4CC[C@H](N(C)S(C)(=O)=O)C4)C3)[nH]c12	0.55	-1.2	0.24	0.73	-1.31	-0.53	0.21	-1.39
O=C(NCC1(c2nc(-c3ccccc3)cs2)CCOCC1)c1cccc(-c2noc(C(F)(F)F)n2)c1	0	-2.25	0.39	0.15	-0.34	-4.88	-0.64	-1.09

Structure (SMILES)	ΔTm [1] [°C]	ΔTm [2] [°C]	ΔTm [3] [°C]	ΔTm [4] [°C]	ΔTm [5] [°C]	ΔTm [6] [°C]	ΔTm [7] [°C]	ΔTm [8] [°C]
C[C@H](N)C(=O)N1C[C@H](CCCB(O)O)[C@](N)(C(=O)O)C1	0.03	-2.12	-0.11	-0.32	-0.3	0.12	-2.46	-0.11
CCOC(=O)NCCCC(=O)NCCc1ccccc1	0.36	-0.9	-0.09	0.24	0.15	0.16	-1.13	-0.68
O=C(Nc1ccccc1C(=O)O)c1cc(S(=O)(=O)c2ccccc2)ccc1Cl	0.57	-2.4	0.28	-0.33	0.26	0.08	-2.26	1.1
COc1ccc(/C=C/C(=O)NO)c(-c2ccc(-c3ccccc3)cc2)c1	-1.93	2.27	0.43	-0.46	3.08	-9.33	2.77	3.31
CC(=O)N[C@@H](Cc1ccc(O)cc1)C(=O)N[C@H](C(=O)N[C@@H](C)C(=O)N[C@@H](CC(=O)O)C(=O)CCl)C(C)C	0.08	-2.91	-0.27	0.22	-1.19	-0.01	-1.19	-1.17
CCC1CCCCN1C(=O)n1ncc(C(O)(c2ccccc2)c2ccccc2)n1 (centres undefined)	-3.62	-3.03	-0.45	0.07	-6.94	0.16	-2.31	-1
O=C1COc2c(cccc2[C@@H](O)CNCCN(C(=O)CCNCCc2ccc(Cl)c(Cl)c2)C2CCCCC2)N1	0.38	-1.19	0.73	0.16	0.42	0.56	-1.62	1.39
N#Cc1cc(F)cc(Oc2ccc3c(c2C(F)F)[C@@H](O)C(F)(F)S3(=O)=O)c1	0.45	-2.84	-0.03	-0.34	0.02	0.16	-2.42	-0.94
COc1cc2c(cc1-c1c(C)noc1C)[nH]c1nc(C)nc(Nc3cc(C4CC4)nn3C)c12	0.79	14.9	-0.63	-0.39	0.26	0.59	-0.72	0.66
NC(=O)c1cc(F)cc2c1C(=O)N(C1CCN(C3CCC(F)(F)CC3)CC1)C2	0	-1.47	0.02	0.25	-0.85	0.19	-1.86	1.35
Oc1ccc(-c2c(-c3ccccc3)nn3c(C(F)(F)F)cc(C(F)(F)F)nc23)cc1	2.06	-1.27	0.46	0.39	-0.06	-0.2	-0.53	-0.6
CCNC(=O)/C=C/c1cccc(Br)c1	0.39	-0.78	0.01	-0.27	-0.4	-0.04	-2.22	-0.12
CCCC(NC(=O)C(CC(C)C)NC(=O)OCc1ccccc1)C(=O)C(=O)NCc1ccccn1 (racemic)	0.33	-1.67	-0.66	0.03	-0.68	-0.49	-1.04	-0.95
CCCn1/c(=N/C(=O)c2cccc(C(N)=O)c2)[nH]c2ccccc21	1.41	-1.51	0.06	0.95	-0.17	-1.41	-0.08	-0.27
O=C(O)C1CCCN(CCC=C(c2ccccc2)c2ccccc2)C1 (centres undefined)	0.13	-2.59	0	-0.19	-0.66	0.13	-2.34	-1.2
COC1CCN(C(=O)c2cc(Cc3n[nH]c(=O)c4ccccc34)ccc2F)CC1	0.56	-2.02	0.16	-0.31	0.09	0.51	-2.39	-0.67
Cn1cc(-c2ccncc2)c(-c2ccc(OCc3ccc4ccccc4n3)cc2)n1	0.66	-0.49	-0.35	1.79	0	0.13	2.06	0.65
O=C(NCCCc1ccccc1)c1cccc(-c2cc(O)c3ncccc3c2)c1	0.62	-0.53	0.91	0.06	0.84	0.32	-0.61	0.72
C#CCNC(=O)[C@H](CO)NC(=O)[C@H](CCCCN(CC)CC)NC(=O)[C@@H](NC(=O)[C@@H](NC(=O)[C@H](Cc1ccc(O)c(Cl)c1)NC(=O)c1cc(Cl)cc(Cl)c1)C1CCCC1)[C@@H](C)CC ({Benzoyl(3,5-Cl2)}-[Tyr(3-Cl)][Gly(cPent)]I[Lys(Et2)]S-{NH(propargyl)})	0.75	-3.03	0.1	0.08	-0.72	0.49	-2.28	0
Cc1cc2cc(NS(=O)(=O)c3ccc(C#N)cc3)ccc2n(C)c1=O	0.57	-0.91	0.09	0.09	0.03	-3	-1.09	0.17
Cc1cccc(N/N=C(\C(=O)c2cccs2)C(=O)C(F)(F)F)c1	0.48	-1.9	0.44	-0.01	-0.93	0.19	-1.9	-1.89
COc1ccc(-c2ccc(-c3cn(C(=O)N4CCCCC4c4ccccc4)nn3)cc2)cc1 (centres undefined)	0.38	-2.64	0.04	-0.53	-1.61	-0.45	-1.09	-0.5
